Laboratory results: PubChem BioAssay AID624167 (Sanford-Burnham Center for Chemical Genomics, 2012)

Test: Peg3 promoter luciferase inhibitors, potency, dose response, cell-based, HeLa, CREF/GAPDH counter-screen panel (AID 624167)
Details: CREF/GAPDH counter-screens; run 1, dose range 1, at 100 µM (top of the series)

SMILES | inhibition [%]
CC1=CC2/C=C(\C)CCC(O)C(O)/C=C/C(=O)C23C(=O)NC(CC(C)C)C3C1C (stereo not drawn) | 99.8
CC(=O)OC1CC[C@]2(C#N)[C@H]3CC[C@]4(C)[C@H](C5C=CC(=O)O5)CCC4(O)C3CCC2(O)C1 (stereo partly drawn) | 77.9
COC(COC(N)=O)C1=C(N2CC2)C(=O)C(C)=C(N2CC2)C1=O (stereo not drawn) | 84.3
CCC(c1nnnn1-c1ccc2c(c1)OCCO2)N1CCC(n2c(=O)[nH]c3ccccc32)CC1 (stereo not drawn) | 92.4
C=Cc1cc(OC)c2c(c1)c(=O)oc1c2cc(OC)c2c(O)ccc(C3OC(C)C(O)C(C)(O)C3O)c21 (stereo not drawn) | -12.4
COc1cc2nc(CN3CC=C(c4ccccc4)CC3)[nH]c(=O)c2cc1OC | 56.3
CC(=O)OC1(C)CC(C)C(=O)C(C(O)CC2CC(=O)NC(=O)C2)C1 (stereo not drawn) | 89.5
O=C(CSC1c2ccccc2-c2ccccc21)N/N=C/c1ccccc1O | 60.3
